GRP78 ERSR act: qHTS for Inducers of the Endoplasmic Reticulum Stress Response (ERSR) in Human Glioma: qHTS; U87-MG GRP78 promoter luciferase reporter, 16 h; Potency, µM, for inactives: top-dose activation, usual class: activators; actives 0.02% (n = 420,000); AID 602332, 2012; also: series mostly up to about 76 µM; % of control where 0% means no effect; nearly all actives have a fitted effect of over 35% in size
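ERSR induction read as luciferase luminescence (Bright-Glo, 10 min at room temperature) in stably transfected human U87-MG glioma cells exposed to compounds for 16 h, using GRP78 as sensor.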
Vif-APOBEC3F blk: qHTS for Inhibitors of Vif-A3F Interactions: qHTS; HeLa A3F-eYFP + Vif (tagged APOBEC3F with the HIV-1 protein that degrades it), YFP fluorescence increase; Potency, µM (top dose mostly 46.1 µM), for the others: top-dose activity, negative = active; actives 0.2% (n = 390,000); also: % of control where 0% means no effect; nearly all actives have a fitted effect of over 65% in size
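Fluorescence increase (Ex 488/Em 500-530) after overnight compound treatment at 37 deg C flags inhibition of Vif-driven A3F-eYFP loss in stable HeLa A3F-eYFP/Vif cells seeded overnight beforehand.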
Epigenetic reg: Quantitative High-Throughput Screen for Regulators of Epigenetic Control; murine LDR cells, GFP reporter derepression, 30 h; Potency, µM (top dose mostly 53.9 µM), for the others: top-dose GFP activation, most hits filed as activators; actives 0.2% (n = 280,000); also: % of control where 0% means no effect; nearly all actives have a fitted effect of over 60% in size
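Murine LDR cells bearing a silenced CMV-driven GFP reporter were exposed to compound for 30 h at 37 C. After PBS washes, GFP-positive cells (20-120 um objects) counted by laser-scanning microplate cytometry.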
Vif-APOBEC3G blk: qHTS for Inhibitors of Vif-A3G Interactions: qHTS; Potency, µM (doses to about 46.1 µM), inactives show at the top dose activity, negative = active, usual class: inhibitors; AID 602310, 2012; actives 0.076% (n = 410,000); DNA dC->dU-editing enzyme APOBEC-3G (Homo sapiens), Q9HC16; HeLa A3G-eYFP + Vif (tagged APOBEC3G with the HIV-1 protein that degrades it), YFP fluorescence, overnight; also: % is scaled to controls: 0 for no effect and ±100 for the full control effect; nearly all actives have a fitted effect of over 60% in size
Target sequence (Q9HC16 whole entry, looked up): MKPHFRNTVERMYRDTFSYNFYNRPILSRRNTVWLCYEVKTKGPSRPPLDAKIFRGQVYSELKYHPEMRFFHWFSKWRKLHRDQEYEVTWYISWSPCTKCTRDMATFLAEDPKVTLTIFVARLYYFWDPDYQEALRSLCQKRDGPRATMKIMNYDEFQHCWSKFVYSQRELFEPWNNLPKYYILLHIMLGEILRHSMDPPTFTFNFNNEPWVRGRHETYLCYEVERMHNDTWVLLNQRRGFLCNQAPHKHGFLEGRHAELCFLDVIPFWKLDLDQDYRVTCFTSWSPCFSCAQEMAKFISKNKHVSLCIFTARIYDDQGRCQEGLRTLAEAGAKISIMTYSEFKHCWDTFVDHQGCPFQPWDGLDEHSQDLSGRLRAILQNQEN
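Read-out is eYFP fluorescence (Ex 488/Em 500-530) from Vif-expressing HeLa A3G-eYFP cells; more signal means A3G escaped Vif-mediated degradation. Cells plated overnight, compound pinned in, incubated overnight at 37 deg C.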
An asterisk follows results filed as active; ? = inconclusive; . = no result given; ! = not active in a repeat. Rows were chosen to be rich in hits. Some 0.35% of all compounds tested hit in one or more screens of this group. Calls follow the shape of the dose curve; as a rule, active = well fitted curve in the direction sought with a large enough effect; inconclusive = small, poorly fitted or top-dose-only effect, or another doubt; inactive = no such curve, though single readings can be large; an effect the other way counts as inactive or inconclusive. Potency is read from the fitted curve at half-maximal effect.

SMILES | GRP78 ERSR act | Vif-APOBEC3F blk | Epigenetic reg | Vif-APOBEC3G blk
CCCN(C(=O)CSc1n[nH]c(-c2ccc(OC)cc2)n1)c1c(N)n(Cc2ccccc2)c(=O)[nH]c1=O | -3% | 25µM* | . | -23%
COc1ccc(N(C(=O)c2ccco2)S(=O)(=O)c2ccc(F)cc2)cc1 | -2% | . | 7% | -5%
CCCN1CCc2nc(SCC(=O)Nc3ccc(C)c(Cl)c3)[nH]c(=O)c2C1 | -5% | -15% | -3% | 1%
Fc1ccccc1COc1ccc2ccccc2c1CNc1nn[nH]n1 | -4% | -20% | 0% | ?
CCOC(=O)c1cccc(NC(=O)[C@H](CSCc2ccccc2)N2Cc3ccccc3C2=O)c1 | -3% | -12% | 0% | -2%
O=C(Nc1ccc(Oc2ccc(NC(=O)Nc3ccccc3Cl)cc2)cc1)Nc1ccccc1Cl | 2% | 11µM* | 1% | -2%
N#C/C(=C/c1ccc(N2CCCCC2)o1)c1cccc(F)c1 | ? | 10µM* | 6.3µM* | ?
CC1(C)CC(=O)C(C=Nc2cc(C(=O)c3ccccc3)ccc2N)=C(O)C1 | 8% | 28µM* | 8% | -23%
COc1ccc(-c2oc3ccccc3c(=O)c2OC(C)=O)cc1 | -4% | 10% | -1% | -11%
O=[N+]([O-])c1ccc(/C=C/C2=NN(c3ccccc3)C(c3ccco3)C2)o1 (centres undefined) | -2% | ? | 13µM* | ?
COc1c(O)cc2c(c1O)C(=O)CC(c1ccccc1)O2 (centres undefined) | . | . | 0% | .
COC(=O)c1sc2cc([N+](=O)[O-])cc(SCC(C)C)c2c1N | -6% | 10µM* | ? | 10µM*
CC(=O)N1CCc2c(sc(NC(=O)Cc3ccc(F)cc3)c2C#N)C1 | -4% | -10% | . | -2%
CN1C/C(=C\c2ccc(N3CCOCC3)cc2)C(=O)/C(=C/c2ccc(N3CCOCC3)cc2)C1 | 8% | 25µM* | ? | ?
CC(=O)Oc1ccc(N2C(=O)c3cccc4c([N+](=O)[O-])ccc(c34)C2=O)cc1 | -4% | 22µM* | . | ?
O=C(/C=C/c1ccccc1)CC(=O)c1ccccc1O | 6% | -3% | 2% | ?
CCCCNC(=O)C1(C)CCCCN1C(=O)c1ccc2c(c1)C(C)(C)CCC2(C)C (centres undefined) | 9% | . | . | -9%
O=C(NC(=S)NC1CCCCC1)c1ccc(F)cc1 | 4% | ? | . | 0%
CCn1c2ccccc2c2c3ncc4cccn4c3ccc21 | 11% | 25µM* | 4% | ?
Cc1ccc(NC(=O)CSc2nc(-c3ccc(C(C)(C)C)cc3)nc3cc(=O)[nH]n23)cc1C | -1% | ? | -3% | -3%
COc1ccc(OC)c(NC(=O)c2sc3nc(Cc4ccccc4)cc(C(F)(F)F)c3c2N)c1 | -5% | 10µM* | -1% | 0%
O=C1CC(c2ccco2)CC2=C1C1c3ccccc3C(=O)N1c1ccccc1N2 (centres undefined) | 28µM* | 1% | 0% | -30%
CCOC(=O)c1c(CN(CC)CC)n(-c2ccccc2)c2ccc(O)cc12 | -1% | -2% | . | 13µM*
COc1ccc(NC(=O)C2CCCN(S(=O)(=O)c3ccc(F)cc3)C2)cc1 (centres undefined) | -3% | -1% | -2% | 3%
COc1cc(-c2noc(C)c2-c2ccc(N(C)C)nc2)cc(OC)c1OC | 1% | -5% | . | -41%
SMILES | GRP78 ERSR act | Vif-APOBEC3F blk | Epigenetic reg | Vif-APOBEC3G blk
CC(NC(=O)c1cc2ccccc2o1)c1ccccc1 (centres undefined) | -3% | -5% | 16µM*! | 0%
COc1ccc(NC(=O)CSc2nnc(C)c3ccccc23)cc1 | -2% | -1% | . | -28%
COCCNC(=O)c1ccc2c(=O)n(CCc3ccccc3)c(SCC(=O)CC(=O)OC)nc2c1 | -1% | 0% | 2% | 0%
Cc1cc(F)ccc1-c1cc(C(=O)NC(C)C)[nH]n1 | 1% | . | . | -5%
O=c1[nH]c2ccccc2n2c(=S)[nH]nc12 | -2% | 22µM* | 0% | 5%
COc1ccccc1C1CC(c2ccccc2)=NN1S(=O)(=O)c1ccccc1 (centres undefined) | -3% | 2% | 2% | -5%
CCc1ccc(-c2cc(C(F)(F)F)n3nc(C(=O)Nc4cnn(Cc5ccc(C)cc5)c4)cc3n2)s1 | ? | 11µM* | ? | ?
CCN1C(=O)/C(=C2/Sc3ccc(OC)cc3N2C)SC1=Nc1cccc(O)c1 | 3% | ? | ? | 10µM*
COc1ccc(CN2CCCC(n3cc(C(=O)N4CCCCC4)nn3)C2)c(OC)c1 (centres undefined) | -5% | . | . | .
COc1cc(/C=C2/SC(=Nc3ccc(O)cc3)NC2=O)cc(OC)c1O | -3% | ? | 12% | ?
N#C/C(=C/c1ccc(N2CCCCCC2)o1)c1ccc(Cl)cc1 | ? | ? | 7.1µM* | ?
Oc1ccc(/C=N\Nc2nncc(-c3ccccc3)n2)cc1 | ? | -14% | 3% | 11µM*
O=C(CSc1nnnn1C1CC1)Nc1ccc(S(=O)(=O)N2CCOCC2)cc1 | -5% | -3% | . | -10%
CCCCNc1ccc2c3c(cccc13)C(=O)N(CCCC)C2=O | -3% | -39% | 3.2µM* | 4%
CC[N+](C)(C)c1ccc(/C=C/c2ccncc2)cc1 | -3% | . | . | 10µM*
O=C(/C=C/c1ccco1)N1CCc2ccccc21 | -11% | 11µM* | 2% | ?
CC(C)N1CCc2c(sc(NC(=O)c3ccc(S(=O)(=O)N4CCOCC4)cc3)c2C#N)C1 | -4% | 13µM* | 4% | -23%
COC(=O)C1=C(C(=O)OC)C(C(=O)OC)N2C=CC=CC2=C1C(=O)OC (centres undefined) | -2% | . | . | 1%
Cc1ccc(-n2nc3c(SCCN4CCOCC4)nnc(C)c3c2C)cc1 | -1% | 25µM* | 0% | ?
COc1ccc(-c2cc(C(F)(F)F)c3c(n2)sc2c(O)cc(=O)[nH]c23)c(OC)c1 | -7% | ? | 11µM* | -28%
Cc1ccc2nc3sc(C(=O)Nc4ccc(N5CCOCC5)cc4)c(N)c3cc2c1 | . | . | 9% | .
CCN1CCc2c(sc(NC(=O)c3ccc(S(=O)(=O)N(C)c4ccccc4)cc3)c2C(=O)NC)C1 | -3% | 11µM* | . | ?

Screening results: PubChem BioAssay, National Center for Advancing Translational Sciences (NCATS)
